# “And” between values parts separate entries of the source, which are not always exact repeats. Equal values may be shown once.
# Target: Neurogenic locus notch homolog protein 3 (Homo sapiens) (UniProt Q9UM47)
# Test: NOTCH3 binders on small-molecule microarray, primary screen, biochemical, 635/667 nm fluorescence (AID 1096)
# Conditions: NOTCH3 binding, 635 nm fluorescence, higher = more signal
# Neurogenic locus notch homolog protein 3 (Homo sapiens), sequence (Q9UM47 whole entry, looked up): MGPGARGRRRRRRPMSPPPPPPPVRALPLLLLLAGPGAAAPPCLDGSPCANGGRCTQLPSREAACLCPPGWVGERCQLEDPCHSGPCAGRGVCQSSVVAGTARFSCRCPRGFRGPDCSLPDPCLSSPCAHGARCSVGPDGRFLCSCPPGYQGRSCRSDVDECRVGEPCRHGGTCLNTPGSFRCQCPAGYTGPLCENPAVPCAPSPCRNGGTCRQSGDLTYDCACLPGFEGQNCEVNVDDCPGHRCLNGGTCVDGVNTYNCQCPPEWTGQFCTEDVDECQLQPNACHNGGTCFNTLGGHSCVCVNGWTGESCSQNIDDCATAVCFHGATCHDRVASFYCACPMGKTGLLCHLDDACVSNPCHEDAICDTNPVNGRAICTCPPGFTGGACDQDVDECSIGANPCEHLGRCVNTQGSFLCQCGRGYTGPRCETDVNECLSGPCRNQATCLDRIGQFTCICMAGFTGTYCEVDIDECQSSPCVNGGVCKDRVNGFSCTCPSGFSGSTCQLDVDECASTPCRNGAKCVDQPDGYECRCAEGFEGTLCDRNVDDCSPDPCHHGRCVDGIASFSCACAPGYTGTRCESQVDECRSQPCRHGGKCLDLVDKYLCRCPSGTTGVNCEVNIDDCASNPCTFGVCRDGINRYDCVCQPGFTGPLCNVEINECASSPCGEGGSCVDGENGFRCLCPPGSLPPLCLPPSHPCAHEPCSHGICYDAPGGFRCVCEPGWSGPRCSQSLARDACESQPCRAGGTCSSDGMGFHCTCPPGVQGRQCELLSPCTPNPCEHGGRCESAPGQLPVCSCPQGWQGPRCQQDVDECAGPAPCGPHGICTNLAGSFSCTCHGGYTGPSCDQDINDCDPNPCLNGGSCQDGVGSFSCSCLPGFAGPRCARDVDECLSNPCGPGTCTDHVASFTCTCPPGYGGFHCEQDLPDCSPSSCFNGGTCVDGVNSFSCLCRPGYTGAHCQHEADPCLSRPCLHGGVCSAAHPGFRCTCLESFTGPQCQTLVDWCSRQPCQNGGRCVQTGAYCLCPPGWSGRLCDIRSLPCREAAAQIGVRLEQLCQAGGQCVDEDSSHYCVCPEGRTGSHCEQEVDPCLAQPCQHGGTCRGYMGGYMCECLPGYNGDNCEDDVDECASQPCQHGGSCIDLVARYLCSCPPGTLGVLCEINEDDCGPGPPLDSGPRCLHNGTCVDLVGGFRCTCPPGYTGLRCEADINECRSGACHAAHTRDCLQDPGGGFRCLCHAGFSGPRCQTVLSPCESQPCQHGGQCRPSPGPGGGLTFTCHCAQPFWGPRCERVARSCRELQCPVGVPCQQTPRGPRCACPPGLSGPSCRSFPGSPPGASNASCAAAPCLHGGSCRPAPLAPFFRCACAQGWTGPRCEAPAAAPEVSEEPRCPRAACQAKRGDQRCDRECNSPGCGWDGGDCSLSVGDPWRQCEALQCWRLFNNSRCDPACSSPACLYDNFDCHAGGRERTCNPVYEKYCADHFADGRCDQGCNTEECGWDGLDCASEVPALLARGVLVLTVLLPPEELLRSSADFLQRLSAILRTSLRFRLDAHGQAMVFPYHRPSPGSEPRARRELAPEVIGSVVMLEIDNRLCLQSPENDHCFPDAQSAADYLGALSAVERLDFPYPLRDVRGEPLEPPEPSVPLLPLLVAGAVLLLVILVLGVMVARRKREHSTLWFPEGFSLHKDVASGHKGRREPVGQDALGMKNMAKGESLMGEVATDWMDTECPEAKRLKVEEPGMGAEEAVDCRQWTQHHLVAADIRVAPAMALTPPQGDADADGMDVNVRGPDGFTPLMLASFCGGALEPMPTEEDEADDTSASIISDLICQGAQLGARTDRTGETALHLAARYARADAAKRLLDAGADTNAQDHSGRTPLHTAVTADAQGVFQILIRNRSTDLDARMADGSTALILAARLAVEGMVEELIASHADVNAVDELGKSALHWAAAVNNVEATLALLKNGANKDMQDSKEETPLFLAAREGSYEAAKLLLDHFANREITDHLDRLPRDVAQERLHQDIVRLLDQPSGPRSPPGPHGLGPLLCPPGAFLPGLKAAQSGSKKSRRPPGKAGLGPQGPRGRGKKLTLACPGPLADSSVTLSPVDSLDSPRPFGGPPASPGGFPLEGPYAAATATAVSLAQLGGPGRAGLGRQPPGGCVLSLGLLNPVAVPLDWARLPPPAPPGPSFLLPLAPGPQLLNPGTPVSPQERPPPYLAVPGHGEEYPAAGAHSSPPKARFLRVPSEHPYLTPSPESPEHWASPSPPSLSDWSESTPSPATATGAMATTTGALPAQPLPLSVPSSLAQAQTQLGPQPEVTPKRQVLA
row,SMILES,composite z-score
1,C=CCN1C(=O)[C@]2(O[C@H](CCn3cc(CCO)nn3)[C@@H]([Si](C)(C)c3ccc(OC)cc3)[C@@H]2C)c2cc(N3C(=O)c4cccc5cccc3c45)ccc21,0.644 and 0.979
2,COC(=O)[C@@]1(Cc2ccc(F)cc2)[C@H]2c3cc(C(=O)N4CCCC4)n(Cc4c(CO)[nH]cc(C)c4=O)c3C[C@H]2CN1C(=O)c1ccccc1,0.335 and 0.422
3,C=CCN(CCCCC)C(=O)C1N(c2c(Cl)cccc2CO)C(=O)C2C(C(=O)O)C3C=CC21O3 (stereo not drawn),-0.676 and -0.842
4,C=CCN(C(=O)C1N(c2c(Cl)cccc2CO)C(=O)C2C(C(=O)O)C3C=CC21O3)C(C)(C)C (stereo not drawn),-0.873 and -0.616
5,COC(=O)[C@@]1(Cc2ccc(OC)cc2)[C@H]2c3cc(C(=O)N(C)C)n(Cc4ccc(O)c(OC)c4)c3C[C@H]2CN1C(=O)c1ccccc1,0.807 and 1.07
6,C=CCN(C(=O)C1N(C(C)(C)CO)C(=O)C2C(C(=O)O)C3C=CC21O3)c1ccc(OC)cc1 (stereo not drawn),-0.702 and -1.29
7,C[N+](C)(C)CCCCNC(=O)[C@@H]1C[C@@H]2C(=O)N[C@@H](CCCC[N+](C)(C)C)C(=O)N2[C@@H]1c1cccc(OCCO)c1,1.05 and 1.09
8,CCCC[C@@H]1CN2[C@@H](CC[C@@H](C)[C@@H]2c2ccc(Br)cc2)C(=O)O1,0.287 and 0.683
9,CCN1C(=O)[C@H]2[C@H]3[C@H](O)[C@H](O)CC(=NOC)[C@@H]3CC[C@H]2C1=O,-0.065
10,C=C[C@H](OC)[C@@H](O)c1ccc(OCCO)cc1,-1.56 and -0.724
11,COC(=O)C1=C(C)N(Cc2ccccc2)[C@]23O[C@](C(=O)OC)(C(=O)N2[C@@H]1c1ccccc1)[C@@H](c1ccccc1)[C@@H]3C(=O)c1ccccc1,0.58 and 0.216
12,CCOC(=O)[C@@H]1CC=C2CC1C(=O)N1CCC[C@@H]1[C@H]2O[Si](C)(C)C(C)(C)C (stereo partly drawn),-0.529 and -2.04
13,CCOC(=O)[C@@H]1CC2O[C@]23C[C@@H]1C(=O)N1CCC[C@@H]1[C@H]3O[Si](C)(C)C(C)(C)C (stereo partly drawn),-0.868 and -0.199
14,Cc1ccc(S(=O)(=O)OC[C@@H]2CN3[C@@H](CC[C@@H](C)[C@@H]3c3ccc(Br)cc3)C(=O)O2)cc1,-0.0776 and 0.686
15,COC(=O)C1=C(C)N(Cc2ccccc2)[C@]23O[C@](C(=O)OC)(C(=O)N2[C@@H]1c1ccccc1)[C@H]1C(=O)N(c2ccccc2)C(=O)[C@H]13,0.649 and 1.11
16,CCOC(=O)c1ccc(NC(=O)O[C@H]2[C@H](OC(=O)Nc3ccccc3)[C@H](OC(=O)Nc3ccccc3)[C@@H](OC)O[C@@H]2CO)cc1,1.04 and 1.05
17,C[N+](C)(C)CCCCCCNC(=O)[C@H]1C[C@H]2C(=O)N[C@@H](CCCC[N+](C)(C)C)C(=O)N2[C@H]1c1ccc(O)cc1,-0.275 and -0.316
18,Cc1ccc(S(=O)(=O)N[C@@H]2COC(=O)CC=C[C@@H](C)[C@@H]3C=C[C@H](O)[C@@H](COC(=O)CC=C[C@H]2C)O3)cc1,-0.0571 and 0.584
19,CCCNC(=O)OC[C@H]1O[C@H](CCON=C(C)CCC(=O)OC[C@H]2O[C@H](C#Cc3ccccc3)C=C[C@@H]2Oc2ccc(C)cc2)C=C[C@@H]1Oc1ccc(OC)cc1,-0.574
20,C=CCN(CCCC)C(=O)C1N(C(C)(C)CO)C(=O)C2C(C(=O)O)C3C=CC21O3 (stereo not drawn),-0.732 and -0.74
21,C=C[C@@H](C)[C@H](O)c1ccc(O)c2ccccc12,-0.0801 and -1.72
22,C=CCN(Cc1ccccc1)C(=O)C1N(C(C)(C)CO)C(=O)C2C(C(=O)O)C3C=CC21O3 (stereo not drawn),-1.46 and -1.43
23,C=CC[C@H](O)c1ccc(OCCO)cc1,-0.847 and -0.324
24,C=CCN(C(=O)C(c1cccs1)N(C(=O)/C=C\C(=O)O)c1ccc(CCO)cc1)c1ccc(OC)cc1 (stereo not drawn),-0.314 and -1.78
25,C=CC[C@@H](O)c1ccc(OCCO)cc1,-1.03 and -0.668
26,C=CCN(C(=O)C1N(CCCCCCO)C(=O)C2C(C(=O)O)C3C=CC21O3)c1ccc(OC)cc1 (stereo not drawn),-0.602 and -1.35
27,COC(=O)C1=C(C)N(Cc2ccccc2)C2=C(C(=O)c3ccccc3)[C@H](c3ccccc3)[C@@](O)(C(=O)OC)C(=O)N2[C@@H]1c1ccccc1,0.858 and 0.808
28,Cc1ccc(S(=O)(=O)N[C@H]2COC(=O)[C@@H](C)COC(=O)[C@H](C)NC(=O)CC=C[C@H]2C)cc1,0.646

# Tested on: not listed separately
# Test: small-molecule microarray binders of probe aEGFR, primary screen, biochemical, biotinylated probe, 635/667 nm fluorescence (AID 1097);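 further: probe is a biotinylated anti-EGFR antibody binding compounds printed on slides; score combines fluorescence near 667 nm and signal to noise of each spot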
# Conditions: higher = more signal
row,SMILES,composite z-score
1,C=CCN(CCCC)C(=O)C1N(c2ccc(CCO)cc2)C(=O)C2C(C(=O)O)C3C=CC21O3 (stereo not drawn),-0.226 and -0.317
2,COC(=O)C1=C(C)N(Cc2ccccc2)C2=C3C(=O)N(c4ccccc4)C(=O)[C@@H]3[C@@](O)(C(=O)OC)C(=O)N2[C@@H]1c1ccccc1,-0.0125 and -0.0534
3,CCC[C@@H]1C[C@@]1(CCC)[C@@H](NC(=O)c1ccc(-c2ccccc2)cc1)c1cccc(Cl)c1,0.78 and -0.0975
4,C=CCN(C(=O)C(c1cccs1)N(C(=O)/C=C\C(=O)O)c1ccc(CCO)cc1)C(C)(C)C (stereo not drawn),-0.106 and -0.209
5,C=CCN(Cc1ccccc1)C(=O)C1N(CCCCCCO)C(=O)C2C(C(=O)O)C3C=CC21O3 (stereo not drawn),-0.322 and -0.246
6,COc1ccc(COC(=O)NN=C2C[C@@H](O)[C@@H](O)[C@@H]3[C@@H]4C(=O)N(C(C)(C)C)C(=O)[C@@H]4CC[C@H]23)cc1,-0.132
7,O=C1NC(=O)C2C1C=CC(C(O)c1ccc([N+](=O)[O-])cc1)N2Nc1ccc(Cl)cc1Cl (stereo not drawn),0.0661 and -0.102
8,COC(=O)C1=C(C)N(Cc2ccccc2)C2=C3C(=O)CCC[C@@H]3[C@@](O)(C(=O)OC)C(=O)N2[C@@H]1c1ccccc1,-0.177 and 0.108
9,C[N+](C)(C)CCCCNC(=O)[C@H]1C[C@H]2C(=O)N[C@@H](CCCC[N+](C)(C)C)C(=O)N2[C@H]1c1cccc(OCCO)c1,0.0614 and 0.22
10,C=CCN(CCCCC)C(=O)C1N(c2ccc(CCO)cc2)C(=O)C2C(C(=O)O)C3C=CC21O3 (stereo not drawn),-0.233 and -0.145
11,CC(C)C(=O)N[C@@H]1CCCN1C(=O)C=Cc1ccccc1,0.0289
12,C[C@@H](ON=C1[C@H]2CCn3c(=O)n(-c4ccccc4)c(=O)n3[C@H]2[C@H](O)[C@@H]2O[C@H]12)c1cn([C@H](CO)Cc2ccccc2)nn1,-0.194
13,C=CCN1C(=O)[C@]2(O[C@H](CCn3cc(CCO)nn3)[C@@H]([Si](C)(C)c3ccc(OC)cc3)[C@@H]2C)c2cc(N3C(=O)c4cccc5cccc3c45)ccc21,-0.0828 and -0.238
14,COC(=O)[C@@]1(Cc2ccc(F)cc2)[C@H]2c3cc(C(=O)N4CCCC4)n(Cc4c(CO)[nH]cc(C)c4=O)c3C[C@H]2CN1C(=O)c1ccccc1,0.985 and 0.0594
15,C=CCN(CCCCC)C(=O)C1N(c2c(Cl)cccc2CO)C(=O)C2C(C(=O)O)C3C=CC21O3 (stereo not drawn),-0.441 and -0.411
16,C=CCN(C(=O)C1N(c2c(Cl)cccc2CO)C(=O)C2C(C(=O)O)C3C=CC21O3)C(C)(C)C (stereo not drawn),-0.403 and -0.366
17,COC(=O)[C@@]1(Cc2ccc(OC)cc2)[C@H]2c3cc(C(=O)N(C)C)n(Cc4ccc(O)c(OC)c4)c3C[C@H]2CN1C(=O)c1ccccc1,0.0395 and 0.0354
18,C=CCN(C(=O)C1N(C(C)(C)CO)C(=O)C2C(C(=O)O)C3C=CC21O3)c1ccc(OC)cc1 (stereo not drawn),-0.263 and -0.315
19,C[N+](C)(C)CCCCNC(=O)[C@@H]1C[C@@H]2C(=O)N[C@@H](CCCC[N+](C)(C)C)C(=O)N2[C@@H]1c1cccc(OCCO)c1,0.399 and 0.56
20,CCCC[C@@H]1CN2[C@@H](CC[C@@H](C)[C@@H]2c2ccc(Br)cc2)C(=O)O1,-0.141 and 0.0021

row,SMILES,composite z-score
1,CCN1C(=O)[C@H]2[C@H]3[C@H](O)[C@H](O)CC(=NOC)[C@@H]3CC[C@H]2C1=O,-0.0581
2,C=C[C@H](OC)[C@@H](O)c1ccc(OCCO)cc1,-0.313 and -0.314
3,COC(=O)C1=C(C)N(Cc2ccccc2)[C@]23O[C@](C(=O)OC)(C(=O)N2[C@@H]1c1ccccc1)[C@@H](c1ccccc1)[C@@H]3C(=O)c1ccccc1,0.0557 and -0.0428
4,CCOC(=O)[C@@H]1CC=C2CC1C(=O)N1CCC[C@@H]1[C@H]2O[Si](C)(C)C(C)(C)C (stereo partly drawn),-0.218 and -0.273
5,CCOC(=O)[C@@H]1CC2O[C@]23C[C@@H]1C(=O)N1CCC[C@@H]1[C@H]3O[Si](C)(C)C(C)(C)C (stereo partly drawn),-0.12 and -0.0314
6,Cc1ccc(S(=O)(=O)OC[C@@H]2CN3[C@@H](CC[C@@H](C)[C@@H]3c3ccc(Br)cc3)C(=O)O2)cc1,0.0519 and -0.0671
7,COC(=O)C1=C(C)N(Cc2ccccc2)[C@]23O[C@](C(=O)OC)(C(=O)N2[C@@H]1c1ccccc1)[C@H]1C(=O)N(c2ccccc2)C(=O)[C@H]13,0.253 and 0.0534
8,CCOC(=O)c1ccc(NC(=O)O[C@H]2[C@H](OC(=O)Nc3ccccc3)[C@H](OC(=O)Nc3ccccc3)[C@@H](OC)O[C@@H]2CO)cc1,0.445 and -0.0118
9,C[N+](C)(C)CCCCCCNC(=O)[C@H]1C[C@H]2C(=O)N[C@@H](CCCC[N+](C)(C)C)C(=O)N2[C@H]1c1ccc(O)cc1,-0.151 and -0.236
10,Cc1ccc(S(=O)(=O)N[C@@H]2COC(=O)CC=C[C@@H](C)[C@@H]3C=C[C@H](O)[C@@H](COC(=O)CC=C[C@H]2C)O3)cc1,-0.072 and -0.112
11,CCCNC(=O)OC[C@H]1O[C@H](CCON=C(C)CCC(=O)OC[C@H]2O[C@H](C#Cc3ccccc3)C=C[C@@H]2Oc2ccc(C)cc2)C=C[C@@H]1Oc1ccc(OC)cc1,-0.12
12,C=CCN(CCCC)C(=O)C1N(C(C)(C)CO)C(=O)C2C(C(=O)O)C3C=CC21O3 (stereo not drawn),-0.23 and -0.336
13,C=C[C@@H](C)[C@H](O)c1ccc(O)c2ccccc12,-0.244 and -0.399
14,C=CCN(Cc1ccccc1)C(=O)C1N(C(C)(C)CO)C(=O)C2C(C(=O)O)C3C=CC21O3 (stereo not drawn),-0.25 and -0.242
15,C=CC[C@H](O)c1ccc(OCCO)cc1,-0.162 and -0.191
16,C=CCN(C(=O)C(c1cccs1)N(C(=O)/C=C\C(=O)O)c1ccc(CCO)cc1)c1ccc(OC)cc1 (stereo not drawn),-0.231 and -0.348
17,C=CC[C@@H](O)c1ccc(OCCO)cc1,-0.272 and -0.305
18,C=CCN(C(=O)C1N(CCCCCCO)C(=O)C2C(C(=O)O)C3C=CC21O3)c1ccc(OC)cc1 (stereo not drawn),-0.267 and -0.241
19,COC(=O)C1=C(C)N(Cc2ccccc2)C2=C(C(=O)c3ccccc3)[C@H](c3ccccc3)[C@@](O)(C(=O)OC)C(=O)N2[C@@H]1c1ccccc1,0.127 and -0.123
20,Cc1ccc(S(=O)(=O)N[C@H]2COC(=O)[C@@H](C)COC(=O)[C@H](C)NC(=O)CC=C[C@H]2C)cc1,-0.0862

# From PubChem BioAssay
